Assay results taken from PubChem BioAssay AID743279 (National Center for Advancing Translational Sciences (NCATS), 2014).
Out of some 360,000 compounds screened, about 17,000 (4.7%) were called active. Roughly 5% stayed inconclusive and do not appear here. Cut-off read from the data, not from the text of the source: active = activity change below about -50%; inconclusive = mostly about -30% to -49%; inactive = weaker than that. The sample as a whole holds a higher share of actives than the screen did.

experiment: qHTS for Inhibitors of Inflammasome Signaling: IL-1-beta AlphaLISA Primary Screen; settings: THP-1 LPS/ATP IL-1B secretion, 16 h, at 57.5 µM, active compounds read low
Excerpt: Inflammasomes are a set of intracellular multi-protein complexes that enable autocatalytic activation of inflammatory caspases and drive the innate immune response to counter harmful agents. […] A qHTS assay, based on AlphaLISA technology, was developed to screen the Molecular Libraries Small Molecule Repository (MLSMR) to look for novel inflammasome inhibitors. The assay detects IL-1B using AlphaLISA anti-IL-1B acceptor and donor beads. A decreased emission signal, indicating reduced IL-1B secretion, is the desired outcome for this assay. NIH Chemical Genomics Center [NCGC] NIH Molecular Libraries Probe Centers Network [MLPCN] MLPCN Grant: MH095513 Assay Provider: Shyam Biswal Ph.D., Johns Hopkins University Immunity. 2012 Jul 27;37(1):85-95. PMID: 22819042 [2] Curr Pharm Des. 2012;18(16):2320-8. PMID: 22390695
Three microliters containing 3000 THP-1 cells were dispensed into the wells of solid, white, tissue culture treated Greiner 1,536-well plates. Library compounds and positive control, Glyburide, were pin-transferred (23 nL) by a Kalypsys pin-tool equipped with a 1,536-pin array, resulting in final compound concentration ranges of 2.5 nM to 57.5 uM. After 1 hr of cell culture incubation (37 °C, 5% CO2), 1 microL of 1 microg/mL lipopolysaccharide (250 ng/mL, final) and 5 mM ATP (1.25 mM, final) were added to stimulate the cells. After 16 hr of cell culture incubation with the compounds, 1.5 uL of anti-IL-1B acceptor beads (6 ug/mL, final) and biotinylated antibody (0.6 nM, final) were added to the plate, followed by a 1 hr incubation at ambient temperature. To detect the secreted IL-1B, 1.5 uL of AlphaLISA SA-Donor beads (24 ug/mL, final) were added, followed by 30 min of incubation in the dark at ambient temperature. The AlphaLISA signal was read by a PerkinElmer EnVision plate reader with an ultrasensitive luminescence detector and 1536 Plate HTS AlphaScreen aperture (excitation of 680nm and emission of 615nm).
% is set by controls: 0 for no effect and ±100 for the full control effect.

Compound	activity change
O=c1c2ccccc2nc(/C=C/c2ccc(F)cc2)n1-c1ccccc1O	-94.1% (active)
C[C@]12CCC3C(CC[C@H]4[C@H](O)[C@H](O)CC[C@]34C)C1CCC2=O (stereo not given in full)	8.07% (inactive)
Cc1nc2ccccc2c(=O)n1-c1ccc(Cl)cc1Cl	-2.71% (inactive)
COc1ccc(CCn2c(O)c(C=NCCCn3ccnc3)c(=O)[nH]c2=O)cc1OC	43.4% (inactive)
CC(C)c1ccc(OCC(=O)N2CCN(C)CC2)c(Br)c1	9.25% (inactive)
CC(C)(C)[C@]1(O)C[C@@H]2OC(=O)C[C@@]23C(=O)O[C@@H]2OC(=O)[C@H](O)[C@]213	-4.02% (inactive)
CC(=O)NC(=O)NC(C)Cc1ccccc1 (stereo not given)	11.5% (inactive)
CC(=O)C1(O)CCC2C3CCC4=C(Cl)C(=O)CCC4(C)C3CCC21C (stereo not given)	-20.8% (inactive)
Cc1ccc(-n2c(C)cc(/C=C3\C(=O)NC(=O)N(C)C3=O)c2C)cc1C	-4.58% (inactive)
CC(Cc1ccccc1)NC=O (stereo not given)	16% (inactive)
COC(=O)CN(CCCl)P1(=O)OCCCN1CCCl (stereo not given)	41.8% (inactive)
COC(=O)C1=C(c2ccc(OCc3ccccc3)cc2)C[C@@H]2CC[C@H]1N2C(=O)NCc1cccc(F)c1	-12.8% (inactive)
O=P(OC1=CCCCC1)(c1ccccc1)c1ccccc1	-4.62% (inactive)
CC1=C(C(=O)Nc2ccccc2)SCCO1	19.6% (inactive)
Clc1ccc2nc3c(c(-c4ccccc4)c2c1)CNCC3	-57% (active)
Cc1ncoc1C(=O)NCC1=C(c2cccc3ccccc23)C[C@@H]2CC[C@H]1N2Cc1ccco1	-7.11% (inactive)
c1cncc(CNC2=NCCC2)c1	34.2% (inactive)
O=c1c2ccccc2[nH]c(=S)n1-c1cccc(Cl)c1	25.2% (inactive)
COC(=O)C1=C(c2ccc(OCc3ccccc3)cc2)C[C@@H]2CC[C@H]1N2C(=O)NCc1ccc(Cl)cc1	4.2% (inactive)
CC(=CCOc1ccc2ccc(=O)oc2c1)C1=CC(=O)C(C)(C)O1	-91.3% (active)
COc1ccc(-c2nn(CCC#N)cc2C(=O)O)cc1	10.5% (inactive)
O=C(CCC(=O)N1C[C@H]2C[C@@H](C1)c1cccc(=O)n1C2)NCc1ccccc1C(F)(F)F	-1.41% (inactive)
O=C(CN1CCCCC1)Nc1ccc(Br)cc1C(=O)c1ccccc1Cl	-8.15% (inactive)
CCOc1ccc(-c2cc(C)[n+](CCN(CC)CC)c(-c3ccc(OCC)cc3)c2)cc1	-82.5% (active)
O=c1[nH]c(=S)n(C2CC2)c(O)c1/C=N/N1CCOCC1	33.5% (inactive)

Compound	activity change
CNP1(NC)=Nc2nn(-c3ccccc3)c(N)c2C(c2ccccc2)=N1	-24.6% (inactive)
CC12CCC(O)CC1CCC1C2CCC2(C)C(C(=O)CC(O)C(F)(F)F)CCC12 (stereo not given)	15.6% (inactive)
COc1ccccc1N=Nc1c(O)[nH]c(=S)[nH]c1=O	56.6% (inactive)
COC1C(O)C(C)OC(OC2CCC3(C=O)C(CCC4C3CCC3(C)C(C5=CC(=O)OC5)CCC43O)C2)C1O (stereo not given)	-68% (active)
COc1cc(C(=O)N2Cc3ccc(Br)cc3-n3nncc3C2)cc(OC)c1OC	-13.4% (inactive)
C=C(C)C1(CCCC)C(=O)NC(=S)NC1=O	11.5% (inactive)
CCOC(=O)[C@]12Cc3cc(OC)ccc3[C@H]1N(C(C)C)C(=O)c1ccccc12	-125% (active)
Cn1c(C(=O)N2CCC(C(=O)N3CCC4(CC3)OCCO4)CC2)cc2sccc21	-11.3% (inactive)
O=C(C1CC(=O)N(C2CCCC2)C1)N1CCC2(CC1)OCCO2 (stereo not given)	13.5% (inactive)
COC(=O)C1=C(c2ccc(F)cc2OCc2ccccc2)C[C@@H]2CC[C@H]1N2C(=O)NCc1ccc(C(C)(C)C)cc1	-29.4% (inactive)
Cc1cc(C=C2C(=O)NC(=O)NC2=O)c(C)n1-c1ccncc1	-12.3% (inactive)
NCCc1ccc(S(=O)(=O)F)cc1	13% (inactive)
COC(=O)C[C@H]1CC[C@H]2NC[C@@H](O)COC[C@@H]2O1	0% (inactive)
C[C@]12CCC3C(CC[C@H]4[C@H](O)[C@H](O)CC[C@]34C)C1CC[C@@H]2O (stereo not given in full)	38.5% (inactive)
CCC(=O)c1ccc(OCC(=O)N2CCN(CC(=O)Nc3ccc(C)cc3)CC2)cc1	14.3% (inactive)
Cc1cc(-c2ccc(N)c(C)c2)ccc1N	-12.1% (inactive)
Nc1ccc(Cc2ccc(N)c(Cl)c2)cc1Cl	-24.6% (inactive)
CC(c1ccccc1)(c1ccccc1)c1ccncc1	-63.6% (active)
O=c1c2ccccc2nc(CBr)n1-c1ccc(Cl)cc1	-7.74% (inactive)
CCC(C)(O)C(=O)OC1C(=O)OC2CC3C(C)=CC(=O)C(O)C3(C)C3C4(O)OCC23C1C(C)C4O (stereo not given)	-100% (active)
COc1ccccc1NC(=O)N1C[C@@H]2C[C@@H](C1)c1cccc(=O)n1C2	1.98% (inactive)
C[N+]12CN3CN(CN(C3)C1)C2	1.54% (inactive)
CC(=O)OC1C2(CC3N4C(=O)C5(CO)SSC4(CC31O)C(=O)N5C)OC(C)C(C)(C)C2=O (stereo not given)	-104% (active)
CCOC(=O)CC(SP1(=S)OCC2(CCCCO2)C(C2CCCCO2)O1)C(=O)OCC (stereo not given)	17.2% (inactive)
CCn1cc(CN2CCCC(C(=O)c3cccc(C(F)(F)F)c3)C2)cn1 (stereo not given)	10.1% (inactive)

Compound	activity change
COc1ccc(CNCCc2c[nH]c3ccccc23)cc1OC	-24.9% (inactive)
O=C(CCNS(=O)(=O)c1ccccc1)Nc1ccc(Cl)cc1C(=O)c1ccccc1	-63% (active)
C[N+]1(C)CCOC(O)(c2ccc(-c3ccc(C4(O)C[N+](C)(C)CCO4)cc3)cc2)C1 (stereo not given)	7.41% (inactive)
CC=C(C)C(=O)OC1CCN2CC=C(COC(=O)C(O)(C(C)OC)C(C)(C)O)C12 (stereo not given)	12.9% (inactive)
O=C1C2CCN(CC2)C1(CO)CO	-9.66% (inactive)
S=C(NCCc1ccccc1)N1Cc2cc(N3CCOCC3)ccc2-n2nncc2C1	-27% (inactive)
COc1ccc(-c2nc(CS(=O)CC(=O)N3CCC4(CC3)OCCO4)c(C)o2)cc1 (stereo not given)	-1.15% (inactive)
CCOC(=O)c1cccc(C2=C(CNC(=O)c3ccncc3)[C@H]3CC[C@@H](C2)N3Cc2ccccc2)c1	41.7% (inactive)
CN1CCC(OC(=O)c2cccc(F)c2)CC1	-22% (inactive)
Cc1cc(C)c2c(c1)NP(=S)(c1ccccc1)N2 (stereo not given)	-11.4% (inactive)
CCC/C(=N\O)c1c[nH]c2ccccc12	23.8% (inactive)
OC1/C(=C/c2ccc(C(F)(F)F)cc2)N2CCC1CC2 (stereo not given)	22.5% (inactive)
CC(C)CN1Cc2cc(N3CCCCC3)ccc2-n2nncc2C1	-4.66% (inactive)
O=C1/C(=C\c2ccc3c(c2)OCO3)N2CCC1CC2	-14.8% (inactive)
CCOP(=S)(OCC)SCOC(=O)NCC(=O)OC	0.573% (inactive)
CN(C)CC1Oc2ccccc2OC1(O)c1ccccc1 (stereo not given)	-101% (active)
Cc1cccc(N2C(=O)NC(=O)/C(=C\c3cnn(-c4ccccc4)c3)C2=O)c1	-60% (active)
CCOc1ccc(C2SCC(=O)Nc3c2c(C)nn3C2CCOC(C)(C)C2)cc1 (stereo not given)	13.7% (inactive)
C[C@H]1CN([C@@H](C)CO)C(=O)CCCn2nncc2CO[C@H]1CN(C)C(=O)Oc1ccccc1	16.8% (inactive)
CCC1(CC(C)c2ccccc2)C(=O)NC(=O)NC1=O (stereo not given)	-0.699% (inactive)
Cn1cc(C(=O)OCC(=O)N2CCCC2)c2ccccc21	-12.4% (inactive)
COc1cccc(C(c2nnnn2-c2ccc3c(c2)OCCO3)N2CCC3(CC2)C(=O)NCN3c2ccccc2)c1OC (stereo not given)	-6.07% (inactive)
C[C@@]1([C@@H](NP(=O)(c2ccccc2)c2ccccc2)c2ccccc2)C[C@H]1CCO	-4.2% (inactive)
COc1cccc(N2C(=O)NC(=O)/C(=C\c3ccc([N+](=O)[O-])s3)C2=O)c1	-0.584% (inactive)
O=C1NCN(c2ccccc2)C12CCN(C(c1cccs1)c1nnnn1C1CCCCC1)CC2 (stereo not given)	-18.5% (inactive)
